The values that follow come from PubChem BioAssay AID1345085 (National Center for Advancing Translational Sciences (NCATS), 2018).

Inconclusive results are not listed. Calls of active or inactive are those of the source. Calls come from the whole dose curve; as a rule, active = well fitted cell-killing curve with a large enough effect; inconclusive = small, poorly fitted or top-dose-only effect, or effect the other way; inactive = no such curve, though single readings can be large or run the other way.
Potency is the fitted concentration of half-maximal effect.

This assay has as its system CAOV3. Kind of assay: Confirmatory qHTS for gynecologic anti-cancer compounds from libraries of approved drugs and bioactive compounds. Note: nearly all actives have a fitted effect of over 55% in size. The conditions noted are these: gynecologic cancer cell panel viability, ATPlite luminescence, 48 h; series mostly up to 57.6 µM. The method, boiled down:
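IC50 values derive from an ATPlite ATP-content luminescence assay following 48 h treatment at 37 C. Each compound ran as an 11-concentration, threefold series (57.5 uM to 0.977 nM); HEK 293T served as control line for selectivity index.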
As for `O=C(/C=C/c1cccc(S(=O)(=O)Nc2ccccc2)c1)NO`, the Potency was 10.6 µM (active).

As to `CCCCc1nc2cc(/C=C/C(=O)NO)ccc2n1CCN(CC)CC`, the Potency was 4.85 µM (active).

Regarding `COc1cc(N2CCC(N)CC2)ccc1Nc1ncc(Cl)c(-c2c[nH]c3ccccc23)n1`, the Potency was 3.43 µM (active).

Take `COc1cc2c(cc1-c1c(C)noc1C)ncc1[nH]c(=O)n(C(C)c3ccccn3)c12` (configuration not stated): the Potency is 1.09 µM (active).

Turning to `COc1cccc2c1C(=O)c1c(O)c3c(c(O)c1C2=O)C[C@@](O)(C(=O)CO)C[C@@H]3O[C@H]1C[C@H](N)[C@H](O[C@@H]2CCCCO2)[C@H](C)O1`, the Potency is 9.68 µM (active).

With `CCc1c2c(nc3ccc(OC(=O)N4CCC(N5CCCCC5)CC4)cc13)-c1cc3c(c(=O)n1C2)COC(=O)[C@]3(O)CC`, the Potency was 19.3 µM (active).

As to `O=C(c1ccc(F)c(F)c1Nc1ccc(I)cc1F)N1CC(O)([C@@H]2CCCCN2)C1`, the Potency was 27.3 µM (active).

On to `CCC1=CC2CN(C1)Cc1c([nH]c3ccccc13)[C@@](C(=O)OC)(c1cc3c(cc1OC)N(C)[C@H]1[C@@](O)(C(=O)OC)[C@H](OC(C)=O)[C@]4(CC)C=CCN5CC[C@]31[C@@H]54)C2` (some centres not stated), for which the Potency result is “inactive”.

As for `CN(C)C(CCOc1cccc2ccccc12)c1ccccc1` (configuration not stated), the Potency is 30.6 µM (active).

For `Cc1cnc(Nc2ccc(CN3CCOCC3)cc2)nc1Nc1cccc(S(=O)(=O)NC(C)(C)C)c1`, the Potency is 3.85 µM (active).

`C=CC(=O)Nc1cccc(Oc2nc(Nc3ccc(N4CCN(C)CC4)cc3)ncc2Cl)c1`: the Potency was 19.3 µM (active).

For the compound `COCCOc1ccc2c(c1)ncn2-c1ccc2cccc(N3CCC(N)CC3)c2n1`, the Potency result was “inactive”.
